This assay deals with VDR:RXRa (NR concentration 270 nM, RXRa partner concentration 90 nM). Kind of assay: PBM binding z-score (relative to random genomic background probes); higher = stronger binding; sequences stand for … in GC…GCGATTGACAGCGTAGAATGAAGG
The protocol:
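Protein-binding microarray (Agilent 4x180K custom design, double-stranded 60-nt probes: 5' GC cap, 34-nt variable region, 24-nt constant primer region; full probe sequence given). Purified or IVT nuclear receptor:RXRα heterodimers (3:1 NR:RXRα, mostly 270:90 nM) or homodimers were incubated for 1 h in PBS with 2% milk and no ligand, then detected with Alexa488 antibodies. Fluorescence from o1-orientation probes (~5 replicates averaged) was converted to z-scores against 500 random hg19 background probes. Variable regions are seed direct-repeat (DR0–DR5) sites, all their single-nucleotide variants and half-site ablations.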
The sequence GCTTACGGGTCAAAGGTTATACCATGAATAGAAT displayed a PBM binding z-score of 5.75.
Next, CCTAGCAGGCCTGGGTCACTCAAGCATTTCGCTT: 0.546.
Consider GCTTACGGGTCAAAGGTTATAGCCTGAATAGAAT, for which the PBM binding z-score was 5.72.
Next, CGTCCAAAGTCAAGGTCAGTGAAAGAGACTCGAA: 2.11; CATACAGGGTCTGCTAGGCCAGAGTAGGGACGGC: -0.426; CCAGACTGGTGAGAAGGTAACTCAGCCTCGATTA: -0.455.
For TAGCCTAGGTCATGCGGTCCAGTATAGTGTCGGC, the PBM binding z-score is 4.75.
Next, ACTATTAGTTGAGACGATGGCAACCGATAGGTTG: -0.293; TCTCGGAGGACACGAAAGGTCACAGCTCGACATC: 4.91; TTACCAAGGTGAAGGTCGTTGAACCCTCTGTAGA: 3.04.
Next, CCTATTAGTTGACCATAAGGGTAACCGAAGCTCG: 0.776.
Next, CTACCTAGGTGAACAAGGTCGTTGATTACTATTC: 5.37.
Sequence CCTGCTAGGGCATGGTCAGCTAATCTACAGTATG yielded a PBM binding z-score of -0.579.
Next, CGGCCAAGGTCATAGGAGGTCAGTGAAGACAGAT: 6.19; AATACAGGGTCATCGTAGGCCACAGTACGCACAG: 5.63.
GCTCGGAGGACAAGGTCAGAGGTTTGTCCGTAGA had a PBM binding z-score of 1.81.
As to TCTGTTAGGTCAGTTGGTCAGCTAACGAGCTGCC, the PBM binding z-score is 0.897.
With CCTAATGGGCCAAAGGTCATTGATTCCAATGCTC the figure was 4.64; with CGAATTAGGTCATTGACAGGACAGTGAATAGTAA, 2.3.
Next, CCTGCTAGGTCAATGGTCAGCAAAAGCAGCTCGC: 0.941; CGTCAAAGTTCAACTCAGGTAACGTAAAGCACGC: 4.45; ACTATTAGTTGAGACGAGGTCAACCGATAGGTTG: 4.47.
Next, TAGCCTAGCTCATGGGCCAGTATACCACGCGAAC: -0.717; CGTCCAAGGTCATAGGAGCTCAGTGAAGACAGAT: 4.11; TCTGGCAGGCCAGAGGGTCACTCAAGAGGTACGG: 1.5.
Consider GCTATTAGTTGAAAGGGCAACTGAATGATTCTCG, for which the PBM binding z-score amounted to 0.488.
In the case of GCTCGGAGGACCAGGTCAGAGCTTTGTCCGTAGA, the PBM binding z-score is -0.322.
As for CCTTACGGGTCACTCCAGGATATAGCATCGGAGT, the PBM binding z-score came out at 2.88.
With CCTACTTGGCCAAAAAGGTCATTGATGCCGATAA the figure was 4.82.
Regarding GATACAGGGTCAAGGCGAGAGTACGCGTATTGAT, the PBM binding z-score turned out to be 4.4.
Turning to TAGCCTACGTCATTCAGGGGCCAGTATAGAAAGC, the PBM binding z-score is -0.219.
TCTGCTCGGTCAGTTGGTCAGCTAACGAGCTGCC gave a PBM binding z-score of -0.549.
With ATCTCTAGGTAAAGATAGTTCAGTGAATGCAAAT the figure was 0.815; with CGTCACAGTTCAACTAAGGTAACGTAAAGCACGC, 2.92; with CATTCAGGGTCAGCTAGGCCAGAGTAGGGACGGC, 4.34.
For ATCACTAGGTAAGACTCAGTTCAGTGAAGAACGC, the PBM binding z-score worked out at 0.53.
Consider AGAACGAGGGAACGCTGAGTTGATAGCAGAGTAG, for which the PBM binding z-score was -0.0908.
The sequence CGTCAAAGTTCAACTAAGGTAACCTAAAGCACGC registered a PBM binding z-score of 4.68.
TTACCAAGGTGAGCTGATGTCGTTGATCCAACTC had a PBM binding z-score of -0.0183.
For the sequence ACTAGCTGGCCAAGTTTGGGTCACTCAAACAAAG, the PBM binding z-score was found to be 0.228.
